Hits are enriched below; roughly 1.9% of the tested compounds scored in any of these assays.
BRCA1 expr up = BRCA1 expression activation; Potency, µM (series often up to 46.1 µM), for inactives: at the top dose activation, usual class: activators; MCF7-BRCA1-FFLuc reporter, luminescence, 48 h; response scale: scaled: vehicle 0%, 10 µM genistein 100%; 380,000 compounds, 1.1% hits; further: potency means the concentration at half of the fitted maximal effect; nearly all actives have a fitted effect of over 80% in size
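Luminescence from a BRCA1-driven firefly luciferase in MCF7 cells was the read-out, taken 15 min after substrate addition following 48 h compound exposure at 37 °C. Data were normalized to a 10 microM genistein control and DMSO vehicle.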
IL2 activator = activators of IL-2. 360,000 compounds, 0.065% hits. IL-2 activation reporter assay, cell-based qHTS; stimulated with anti-CD3/CD4/CD28 beads; in transgenic mouse T cells. activation, % (series mostly up to about 46 µM); in the data active means activation above about 50%; inconclusive means mostly about 30% to 49%; further: 0% is about no effect
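First, unstimulated transgenic mouse T cells were exposed to compound for 60 min. Next, anti-CD3/anti-CD4-coated beads with anti-CD28 were added. Finally, after 18 h at 37 degrees C, EGFP and DsRed were imaged.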
RXFP1 agonist = RXFP1 (human) receptor agonism. Q9HBX9. HEK293T-RXFP1 cAMP TR-FRET, 30 min; response scale: percent of porcine relaxin response, buffer zero. Potency, µM (highest dose often 57.5 µM), inactives show top-dose activation, hits mostly activators. 370,000 compounds, 0.3% hits. AID 2676; further: potency means the concentration at half of the fitted maximal effect; on the % scale 0 is the no-effect control and ±100 the full control effect; nearly all actives have a fitted effect of over 60% in size
Target sequence (Q9HBX9 whole entry, looked up): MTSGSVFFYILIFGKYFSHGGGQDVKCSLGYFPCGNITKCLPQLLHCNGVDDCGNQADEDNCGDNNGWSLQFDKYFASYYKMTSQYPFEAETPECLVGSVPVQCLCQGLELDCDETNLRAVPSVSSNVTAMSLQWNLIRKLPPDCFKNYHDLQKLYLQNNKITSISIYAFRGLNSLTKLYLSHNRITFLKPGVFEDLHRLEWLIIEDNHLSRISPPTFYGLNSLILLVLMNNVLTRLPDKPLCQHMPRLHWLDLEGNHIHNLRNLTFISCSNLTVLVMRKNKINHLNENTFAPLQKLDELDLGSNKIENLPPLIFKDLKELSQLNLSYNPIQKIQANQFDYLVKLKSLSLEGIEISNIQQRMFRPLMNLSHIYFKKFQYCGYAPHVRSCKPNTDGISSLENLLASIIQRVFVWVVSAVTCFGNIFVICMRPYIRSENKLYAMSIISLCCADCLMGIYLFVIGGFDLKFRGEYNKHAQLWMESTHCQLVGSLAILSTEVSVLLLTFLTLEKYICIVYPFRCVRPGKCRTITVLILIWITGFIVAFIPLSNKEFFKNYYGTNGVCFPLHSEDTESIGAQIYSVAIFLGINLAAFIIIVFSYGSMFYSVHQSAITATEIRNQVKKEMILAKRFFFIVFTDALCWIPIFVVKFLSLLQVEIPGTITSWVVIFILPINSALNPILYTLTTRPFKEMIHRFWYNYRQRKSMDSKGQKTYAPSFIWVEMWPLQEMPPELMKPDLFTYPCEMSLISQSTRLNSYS
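HEK293 cells stably expressing RXFP1, treated 30 min at 37C with compounds plus PDE4 inhibitor Ro 20174; cAMP measured by HTRF TR-FRET. Normalized to buffer and 29 nM porcine relaxin; EC50 by Hill fit.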
NPSR antagonist = neuropeptide S receptor (human) antagonism, cAMP. Q6W5P4. CHO-NPSR cells, cAMP TR-FRET, antagonist mode. Potency, µM (top dose mostly 38.3 µM), for inactives: at the highest dose activity change, negative = inhibition, usual class: inhibitors. 220,000 compounds, 1% hits; further: potency means the concentration at half of the fitted maximal effect; on the % scale 0 is the no-effect control and ±100 the full control effect; nearly all actives have a fitted effect of over 50% in size
Giardia kill = kills Giardia lamblia; AID 540267; activity change, % at 7.66 µM, hits read low; Giardia lamblia trophozoite viability; 340,000 compounds, 0.15% hits; in the data active means activity change below about -80%; inconclusive means between about -30% and that limit;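 further: parasites exposed to compound for two days anaerobically before the ATP read; on the % scale 0 is the no-effect control and ±100 the full control effect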
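Luminescence from cellular ATP indicates surviving trophozoites (100 cells/well) following 48 hrs anaerobic compound treatment at 37 deg C; signal develops 15-30 min at room temperature.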
RXFP1 antag = RXFP1 (human) relaxin receptor antagonism; Q9HBX9; HEK293-RXFP1, relaxin-stimulated cAMP HTRF, 30 min; hits give low values; activity change, negative = inhibition, % at 57.5 µM; 350,000 compounds, 0.59% hits;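 active means activity change of -60% or lower, but not beyond a set lower limit; inconclusive means change between -60% and -40%, or beyond the set limit; inactive means change above -40%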; further: on the % scale 0 is the no-effect control and ±100 the full control effect
Active calls of the source: *; ? = inconclusive; / = no result given; [ ] = another dose, or the depositor's remark. Unless noted, the call rests on the fitted dose curve; in most records, active means well fitted curve in the direction sought with a large enough effect; inconclusive means small, poorly fitted or top-dose-only effect, or another doubt; inactive means no such curve, though single readings can be large; an effect the other way counts as inactive or inconclusive.

SMILES	BRCA1 expr up	IL2 activator	RXFP1 agonist	NPSR antagonist	Giardia kill	RXFP1 antag
Cc1ccc(C(=O)N/C(=C\c2ccc(-c3cccc([N+](=O)[O-])c3)o2)C(=O)NCCCN(C)C)cc1	-12%	-3	1%	/	11	-34
Oc1c(C(Nc2nccs2)c2ccc(C(F)(F)F)cc2)ccc2cccnc12 (configuration not stated)	-81%	3	0%	-13%	-9	?
O=C(Cc1cccs1)Nc1ccc(-c2nnc(-c3ccccc3)o2)cc1	-15%	-2	/	/	7	/
Nc1cc(N)nc(SCc2cc([N+](=O)[O-])cc3c2OCOC3)n1	-5%	0	12%	17%	-10	0
CCN(CC(=O)Nc1ccccc1OC)C(=O)/C=C/c1cccs1	-11%	1	1%	/	-4	-69*
Cc1ccc(N2C(=O)c3ccccc3NC2c2ccccc2O)cc1 (configuration not stated)	1.6µM*	1	-2%	/	-20	6
COc1ccc(OCc2ccc(/C=N\NC(=O)c3sccc3C)o2)cc1	13µM*	-2	0%	/	18	-7
CCOC(=O)C1(Cc2ccccc2)CCCN(C(=O)C=C(C)C)C1 (configuration not stated)	?	-3	1%	/	-8	1
Cc1ccnc(NC(=O)c2ccc(Cl)c(S(=O)(=O)N3CCCC3)c2)c1	7.1µM*	-4	0%	/	1	14
C=C1C=C(C(F)F)n2ncc(C(=O)NCc3ccc(Cl)cc3)c2N1	-6%	/	/	/	/	/
CC(C)(C)n1ncc2c(=O)n(CC(=O)c3ccccc3)cnc21	13µM*	1	1%	-15%[46.1 µM]	4	-6
Cc1cc(C)cc(OCC(=O)N/N=C/c2ccc([N+](=O)[O-])o2)c1	-74%	-4	-1%	-14%	-88*	-9
Cc1ccc(S(=O)(=O)NCC(=O)NCc2cc(=O)n(C)c(=O)n2C)cc1	6%	-2	6%	/	13	6
CCSc1nnc(NC(=O)C2CCN(C(=O)c3ccco3)CC2)s1	-2%	/	/	/	8	/
Cc1cc(C(=O)COC(=O)c2ccc(O)cc2)c(C)n1Cc1ccco1	2.8µM*	-2	2%	-17%	11	/
Cc1nc2ccc(S(=O)(=O)N(C)CC(=O)Nc3ccc(Br)c(C)c3)cc2s1	/	/	1%	/	/	-8
O=C(c1ccc(Cl)s1)N1CCc2ccccc21	11µM*	-3	1%	-12%[46.1 µM]	11	1
COc1ccc(-c2cn3cccnc3n2)cc1NC(=O)COc1ccccc1	/	/	7%	/	/	17
COCCNC(=O)C(OC(=O)c1nsc(Cl)c1Cl)C(C)C (configuration not stated)	0%	-1	18µM*	-2%	0	9
O=C(Nc1nsc(-c2ccccc2)n1)c1ccc(F)cc1	11µM*	0	0%	-5%	-19	-3
Cc1cc2c(c(C)c1Cl)C(c1ccc3c(c1)OCO3)CC(O)(c1ccccc1)O2 (configuration not stated)	/	/	/	/	3	/
Cc1cc(C)c2c(N)c(C(=O)c3ccccc3)sc2n1	-1%	0	0%	4%	1	3
Cc1cc(C)nc(SCC(=O)N2CCc3ccccc32)n1	5.6µM*	-2	/	/	-6	-4
Fc1ccc(Nc2nc3nonc3nc2Nc2cccc(C(F)(F)F)c2)cc1	/	/	0%	/	/	-74*
Cc1cc2oc(=O)cc(CN(C)Cc3cccc(F)c3)c2cc1C	11µM*	-4	5%	/	35	-39
SMILES	BRCA1 expr up	IL2 activator	RXFP1 agonist	NPSR antagonist	Giardia kill	RXFP1 antag
COc1cc(C(CCN2CCN(c3ccccc3)CC2)c2c(OC)cc(OC)c3c(C)cc(=O)oc23)cc(OC)c1OC (configuration not stated)	-13%	0	1%	6.3µM*	11	/
CCOC(=O)N1CCN(S(=O)(=O)c2c(C)nc3sccn3c2=O)CC1	0%	0	?	/	-23	-5
CC1(C)Cc2c(C#N)c(N3CCN(C(=O)c4ccco4)CC3)nc(-c3ccco3)c2CS1	-25%	-4	2%	10µM*	-7	-2
C(=C\c1ccccc1)/C=N/Nc1nc2ccccc2s1	7.9µM*	0	2%	-7%[46.1 µM]	13	-12
Clc1ccc(-c2cc(CSc3ccccc3)on2)cc1	3.5µM*	-2	-1%	-13%[46.1 µM]	7	-15
CCOC(=O)N1CCN(S(=O)(=O)c2ccc(C(=O)Nc3sc4c(c3C(=O)OC)CCN(C)C4)cc2)CC1	-46%	-2	2%	/	31	-5
Cc1cc(Cl)ccc1OCC(=O)N(Cc1ccco1)Cc1ccccc1F	/	/	0%	/	/	-61*
Cc1ccccc1NC(=O)CSc1nc2ccccc2o1	13µM*	-2	0%	-1%[46.1 µM]	-6	10
COCCNc1c(-c2cc3ccc(C)c(C)c3[nH]c2=O)nc2ccccn12	2.2µM*	-6	17%	26%	16	8
OC(CNCc1ccc(-c2ccccc2)cc1)c1ccccc1 (configuration not stated)	-21%	0	2%	-20%	-11	-61*
C=CCSC(=C(C#N)C#N)c1cc2c([nH]1)CCCC2	-96%	0	1%	13µM*	-6	-22
Cc1ccc(S(=O)(=O)C2CCN(c3nc(-c4cccs4)nc4ccccc34)CC2)cc1	0%	/	/	/	-3	/
O=C(CN1CCCCCCC1)N/N=C/c1ccc([N+](=O)[O-])o1	-97%	-3	4%	/	?	-29
CCCCSCCCNC(=O)c1cn(CC)c2ccc(S(=O)(=O)N(C)C3CCCCC3)cc2c1=O	2%	/	1%	/	/	/
Nc1c(C(=O)N/N=C/c2ccccc2Cl)oc2nc(-c3ccccc3)cc(-c3ccco3)c12	-5%	10	?	-12%	-16	-7
Cc1ccc(O)c(N/C=C/C(=O)c2ccc(F)cc2)c1	6.3µM*	-2	0%	/	15	-3
CCOC(=O)c1c(-c2ccc(-c3ccccc3)cc2)csc1NC(=O)CNCCN(C)C	-78%	-3	0%	/	13	-103*
Nc1ccc(/C=C/c2cccc3cccnc23)cc1	10%	/	/	/	/	/
O=C(N/N=C/c1ccccc1)C(=O)N/N=C/c1ccccc1	1%	0	1%	/	5	-6
O=C(OC(c1ccccc1)c1nccc2ccccc12)c1cccc([N+](=O)[O-])c1 (configuration not stated)	7.1µM*	-1	1%	-44%	-21	-15
CCc1ccc(NC(=O)N2CC(C)Oc3ccc(C)cc32)cc1 (configuration not stated)	/	/	0%	/	/	-62*
COc1cccc2cc(-c3nc4ccccc4[nH]3)c(=O)oc12	3.2µM*	0	-1%	/	-24	4
Cc1ccc(-n2cnc3cc(C(=O)NC4CCCCCC4)ccc32)c(C)c1	/	/	2%	/	/	-27
COc1cc(NC(=O)CCc2c(C)nc3nc(-c4cc(OC)cc(OC)c4)nn3c2C)cc(OC)c1	-13%	/	1%	/	/	/

Compound activity (PubChem)
